VHR inh color: VHR1 (DUSP3) phosphatase inhibition; P51452; recombinant VHR phosphatase, colorimetric substrate read-out; inhibition, % at 20 µM; 0.7% of 50,000 active; AID 1992; in the data active = inhibition above about 60%
Target sequence (P51452 whole entry, looked up): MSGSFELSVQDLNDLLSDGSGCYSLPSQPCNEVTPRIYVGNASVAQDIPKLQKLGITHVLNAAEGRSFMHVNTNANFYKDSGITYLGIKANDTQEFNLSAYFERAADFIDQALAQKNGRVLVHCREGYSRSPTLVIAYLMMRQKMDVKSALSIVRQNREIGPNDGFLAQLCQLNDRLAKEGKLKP
* marks the source's active call; other numbers are inactive results. The entries come from a sample that favours hits as a whole.

Results for COc1ccccc1/C=C1\SC(=S)N(C(CCSC)C(=O)O)C1=O (stereo not given) ?
VHR inh color: -8.6

Results for Cc1cc(-c2ccc(NC(=O)c3cccs3)c(C)c2)ccc1NC(=O)c1cccs1 ?
VHR inh color: -2.5

Results for COc1ccc(-c2csc(-c3cc4cc(Cl)cc(Cl)c4oc3=O)n2)cc1 ?
VHR inh color: -5.4

Results for CN(C)CCCNC(=O)c1ccc(F)cc1 ?
VHR inh color: -8.5

Results for CCc1nc(-c2ccccc2)nc(C)c1C ?
VHR inh color: -16.5

Results for O=C(O)CCC(=O)c1cccc([N+](=O)[O-])c1 ?
VHR inh color: 3.6

What do the screens show for `O=C(O)CN(CCc1ccccc1)S(=O)(=O)c1ccc(Br)cc1`?
VHR inh color: 1.0

How did N#CC(C#N)=Cc1cccc2ccccc12 do in these assays?
VHR inh color: -19.6

How did Cc1cc(=O)oc2cc(OCC(=O)c3ccc(Cl)cc3)c(Cl)cc12 do in these assays?
VHR inh color: 5.4

Results for O=C1CC(NCc2ccc3c(c2)OCO3)C(=O)N1c1cccc(Br)c1 (stereo not given) ?
VHR inh color: -6.3

Results for COC(=O)c1ccc(-n2c(C)cc(/C=C3\NC(=S)NC3=O)c2C)cc1 ?
VHR inh color: 110.8*

How did COc1ccc2noc3c2c1C(=O)c1ccccc1-3 do in these assays?
VHR inh color: -8.7

How did O=C(Nc1ccc(NC(=O)c2ccc(-c3ccc(Cl)cc3Cl)o2)cc1)c1ccccc1 do in these assays?
VHR inh color: -12.8

How did CC(C)c1ccc(N2C(=O)NC(=O)/C(=C/c3cccc([N+](=O)[O-])c3)C2=O)cc1 do in these assays?
VHR inh color: 5.8

What do the screens show for `COc1ccc(N2C(=O)/C(=C/c3ccc(-c4ccc(C(=O)O)cc4)o3)C(=O)NC2=S)cc1`?
VHR inh color: 31.8

How did CCOc1ccc(C(=O)Nc2ccc(-c3nc4ccccc4o3)c(O)c2)cc1[N+](=O)[O-] do in these assays?
VHR inh color: 49.7

Results for CSc1ccc(C2NC(=O)c3ccccc3N2)cc1 (stereo not given) ?
VHR inh color: 14.3

What do the screens show for `COc1ccccc1N1CCN(/N=C\c2cccc(Cl)c2)CC1`?
VHR inh color: -7.0

How did COc1ccc(N2C(=O)/C(=C/c3ccc(-c4ccccc4[N+](=O)[O-])o3)C(=O)NC2=S)cc1 do in these assays?
VHR inh color: 81.3*

What do the screens show for `O=[N+]([O-])c1cccc(C2=Nc3ccc([N+](=O)[O-])cc3ON2)c1`?
VHR inh color: -2.6

Results for C=CCN1C(=O)/C(=C\C=C\c2ccco2)C(=O)NC1=S ?
VHR inh color: 88.2*

What do the screens show for `O=C(O)CN1C(=O)/C(=C/c2ccc(OC(=O)c3ccccc3I)cc2)SC1=S`?
VHR inh color: 22.7

What do the screens show for `Cc1cccc(N2C(=O)NC(=O)/C(=C\c3ccc(-c4ccccc4C(=O)O)o3)C2=O)c1`?
VHR inh color: -4.2

Results for Cc1ccccc1N1C(=O)NC(=O)/C(=C/c2cn(CC(=O)Nc3ccccc3)c3ccccc23)C1=O ?
VHR inh color: 85.0*

How did COc1ccc(N2Cc3ccc(C(=O)N/N=C\c4ccc(Br)cc4)cc3C2)cc1 do in these assays?
VHR inh color: -14.7

How did COc1ccc2ccccc2c1-c1cc(C(=O)N/N=C/c2ccc(C)cc2)[nH]n1 do in these assays?
VHR inh color: -9.9

What do the screens show for `COC(=O)C1=C(N)OC2=C(C(=O)CC(C)(C)C2)C1c1cccc(C)c1` (stereo not given)?
VHR inh color: -14.5

What do the screens show for `Cc1cc(=O)oc2cc(OC/C(=N\O)c3ccc(Cl)cc3)c(Cl)cc12`?
VHR inh color: 106.5*

What do the screens show for `CCN(CC)Cc1c(O)ccc2c(=O)c(Oc3ccccc3Br)coc12`?
VHR inh color: -5.6

How did O=C(COc1ccc2ccccc2c1)Nc1ccc(Br)c(Cl)c1 do in these assays?
VHR inh color: 114.0*

Results for CN(C)c1ccc(/C=N/Nc2ncnc3c2cnn3Cc2ccccc2)cc1 ?
VHR inh color: -86.1

How did COc1ccc(/C=C/C(=O)NCCSCc2ccc(Cl)cc2)cc1OC do in these assays?
VHR inh color: -11.4

What do the screens show for `CCc1c(C)sc(NC(=O)c2c(-c3ccccc3)noc2C)c1C(N)=O`?
VHR inh color: 15.8

What do the screens show for `COc1ccc(/C=C2\SC(=O)N(CCC(=O)Nc3cccc(C)c3)C2=O)cc1OC`?
VHR inh color: 79.6*

How did CSc1ccc(C2NC(=O)CCC2[N+](=O)[O-])cc1 (stereo not given) do in these assays?
VHR inh color: 99.6*

How did O=C(CSc1nc2ccccc2o1)NCc1ccccc1 do in these assays?
VHR inh color: -27.4

Results for Nc1nc(SCc2ccc(Cl)c(Cl)c2)nc2sc3c(c12)CCC3 ?
VHR inh color: -9.6

How did COc1cccc(C2CC(=O)Nc3c2cc(Br)c2ccccc32)c1OC (stereo not given) do in these assays?
VHR inh color: 5.6

Results for COc1ccccc1NC(=O)/C=C1/c2ccccc2CC(C)(C)N1C ?
VHR inh color: -20.3

What do the screens show for `C[n+]1cccc(C(=O)NCCOC(=O)Cc2ccccc2)c1`?
VHR inh color: -10.3

What do the screens show for `O=C1NC(=S)N(c2ccc(Br)cc2)C(=O)/C1=C\c1ccc(-c2ccc([N+](=O)[O-])cc2)o1`?
VHR inh color: 14.2

What do the screens show for `Cc1ccsc1/C=C1\SC(=S)N(CC(C)C)C1=O`?
VHR inh color: 6.6

What do the screens show for `Cn1c(=O)c2c(ncn2CN2C(=O)c3ccccc3C2=O)n(C)c1=O`?
VHR inh color: 6.3

How did CCOc1cc(C2C(C(=O)OC)=C(C)NC(C)=C2C(=O)OC)ccc1O do in these assays?
VHR inh color: -3.3

How did Nc1nnc(CC(=O)ON/N=C/c2ccc(-c3ccccc3[N+](=O)[O-])o2)s1 do in these assays?
VHR inh color: 17.8

How did Cc1ccc(-n2cc(C=C3C(=O)NC(=O)NC3=O)cn2)cc1C do in these assays?
VHR inh color: 104.9*

What do the screens show for `CC(=O)Nc1ccc2c(c1)C1C=CCC1C(C(=O)O)N2` (stereo not given)?
VHR inh color: -1.8

What do the screens show for `CN(C)c1ccc(/C=C2\SC(N3CCCC3)=NC2=O)cc1`?
VHR inh color: 20.5

How did CN(C)c1ccc(C2Nc3ccc(C(=O)c4ccccc4)cc3NC3=C2C(=O)CCC3)cc1 (stereo not given) do in these assays?
VHR inh color: 16.6

How did CCc1ccc(N2C(=O)NC(=O)/C(=C/C=C/c3ccco3)C2=O)cc1 do in these assays?
VHR inh color: 2.4

Results for O=C1N=c2ccccc2=C1c1sc(Nc2ccc(O)cc2)nc1O ?
VHR inh color: 57.8*

What do the screens show for `COC(=O)CNc1cccc(C(=O)O)c1`?
VHR inh color: -19.1

What do the screens show for `Cc1cc2c(cc1C)CN(c1cccc(C(=O)NN)c1)C2`?
VHR inh color: 49.1

How did O=C1NC(=S)N(c2ccccc2)C(=O)/C1=C/c1cc(Br)c(O)c(Br)c1 do in these assays?
VHR inh color: 24.9

How did CC(=O)C1C(=O)c2ccccc2/C1=N/N=C/c1ccc([N+](=O)[O-])cc1 (stereo not given) do in these assays?
VHR inh color: -24.9

What do the screens show for `COc1cccc(/C=C2/C(=O)NC(=O)N(c3ccc(C(C)C)cc3)C2=O)c1O`?
VHR inh color: 89.0*

How did C=C(C)CNC(=S)NNC(=O)c1cccc(C)c1[N+](=O)[O-] do in these assays?
VHR inh color: -52.3

How did Cc1cc(C)c(NC(=O)C2C3C4CCC(C4)C23)c(C)c1 (stereo not given) do in these assays?
VHR inh color: 113.9*

What do the screens show for `Cc1cc(C)n(C(=O)c2ccc(F)cc2)n1`?
VHR inh color: 6.8

How did Cc1ccc(/C=C(\C#N)c2nc(-c3cccc(Br)c3)cs2)o1 do in these assays?
VHR inh color: 88.0*

Results for Cc1cc(C=O)c(C)n1-c1ccc([N+](=O)[O-])cc1 ?
VHR inh color: 5.7

What do the screens show for `COc1ccc(N2Cc3ccc(C(=O)NN)cc3C2)cc1`?
VHR inh color: 93.9*
